The record followed here is PubChem BioAssay.

For assay [1], the system named is Plasmodium falciparum Sir2 (PF13_0152, Sir2A). Nature of the assay: pfSir2 binders on small-molecule microarrays, primary screen, biochemical, small-molecule microarray, 635 nm fluorescence (AID 1098).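 Also: score merges spot fluorescence intensity with its signal-to-noise ratio.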 To be noted: small-molecule microarray binding, fluorescence 635 nm; higher = more signal.
Assay [2] can be described thus: small-molecule microarray binders of probe aDKK1, primary screen, biochemical, biotinylated probe, 635/667 nm fluorescence (AID 1099).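 Also: score merges 667nm spot fluorescence with signal to noise across triplicate slides.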 To be noted: higher = more signal.
Assay [3] in a line: small-molecule microarray binders of probe aCHRDL2, primary screen, biochemical, biotinylated probe, 635/667 nm fluorescence (AID 1100). To be noted: higher = more signal.
Assay [4] is described as follows: splicing luciferase reporter signal modulators, primary screen, spliceosome inhibition project, cell-based, HEK293, splice +/- reporter (AID 1101).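 Also: HEK293 cells carrying a splicing-competent luciferase reporter gene; test concentration not given here.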 Particulars: luminescence, 24 h, higher = more signal, called active from +8 up or from −8 down.
In assay [5] the target is Fibroblast growth factor 10 (Homo sapiens) (UniProt O15520). As to the kind of experiment: FGF10 binders on small-molecule microarrays, primary screen, biochemical, small-molecule microarray, 635 nm fluorescence (AID 1102). Particulars: FGF10 binding, fluorescence 635 nm, higher = more signal.
The test system of assay [6] is glycogen synthase kinase-3 (GSK3A per assay name; protocol says GSK3B). Nature of the assay: GSK3 binders on small-molecule microarrays, primary screen, biochemical, small-molecule microarray, 635 nm fluorescence, GSK3A (AID 1103). Also: the record names both GSK3A and GSK3B. To be noted: small-molecule microarray binding, fluorescence 635 nm; higher = more signal.
Assay [7] addresses Epidermal growth factor receptor (Homo sapiens) (UniProt P00533). As to the kind of experiment: EGFR binders on small-molecule microarrays, primary screen, biochemical, small-molecule microarray, 635 nm fluorescence (AID 1104).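 Also: score merges 667 nm emission intensity with spot signal to noise over triplicate slides.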 Particulars: EGFR binding, higher = more signal.
Assay [8] has as its target Follistatin-related protein 3 (Homo sapiens) (UniProt O95633). Nature of the assay: FSTL3 binders on small-molecule microarrays, primary screen, biochemical, small-molecule microarray, 635 nm fluorescence (AID 1105).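 Also: score merges emission near 667 nm and signal to noise per printed spot across three slides.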 To be noted: FSTL3 binding, higher = more signal.
The target of assay [9] is Dickkopf-related protein 1 (Homo sapiens) (UniProt O94907). Nature of the assay: DKK1 binders on small-molecule microarrays, primary screen, biochemical, small-molecule microarray, 635 nm fluorescence scan (AID 1106).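 Also: score merges emission near 667 nm with signal to noise over three replicate slides.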 To be noted: DKK1 binding, higher = more signal.
The subject of assay [10] is Inhibin beta A chain (activin A). As to the kind of experiment: INHBA (activin A) binders on microarrays, primary screen, biochemical, small-molecule microarray, 635 nm fluorescence scan (AID 1107).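 Also: mouse activin A protein probed at 4.33 µg/mL on printed slides; score merges bound-protein fluorescence near 667 nm with spot signal-to-noise.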 To be noted: small-molecule microarray binding, higher = more signal.
In assay [11] the test system is Human papillomavirus type 1a protein E7 (residues 44-93). As to the kind of experiment: HPV1a E7 fragment binders on microarrays, primary screen, biochemical, small-molecule microarray, residues 44-93, 635 nm fluorescence (AID 1108).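 Also: E7 fragment applied at 1 µg/mL in TBST for 1 h at 4 C; score combines spot fluorescence with its signal to noise ratio.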 Particulars: small-molecule microarray binding, fluorescence 635 nm; higher = more signal.
Assay [12] is described as follows: modulators of HCV replicon luciferase signal, primary screen, HCV replication inhibitor project, Huh7 cells, luciferase reporter (AID 1109).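 Also: huh7 hepatoma cells harbouring a luciferase neomycin HCV replicon reporter; luciferase luminescence as measure of HCV replicon replication; test concentration not given here.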 Particulars: 48 h, higher = more signal. (Replicon systems follow genome replication, usually without infectious particles.)
The target in assay [13] is Left-right determination factor 2 (Homo sapiens) (UniProt O00292). Nature of the assay: LEFTY2 binders on small-molecule microarrays, primary screen, biochemical, small-molecule microarray, 635 nm fluorescence scan (AID 1110). Particulars: LEFTY2 binding, higher = more signal.
Assay [14] has as its target Calmodulin-1 (Homo sapiens) (UniProt P0DP23). As to the kind of experiment: CALM1 binders on microarrays, EGTA buffer, profiling panel, biochemical, small-molecule microarray, Cy5-labelled CALM1 (AID 1111).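 Also: labelled calmodulin applied in Tris saline Tween buffer holding calcium plus EGTA and DTT.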 Particulars: Cy5-CALM1 binding fluorescence, higher = more signal.
Assay [15] shares this target. As to the kind of experiment: calcium-bound CALM1 binders on microarrays, profiling panel, artefact control for SMM control-protein annotation, biochemical, small-molecule microarray, Cy5-labelled CALM1, plus calcium (AID 1112).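 Also: score merges spot fluorescence with signal to noise from triplicate slides.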 To be noted: Cy5-CALM1 binding fluorescence, higher = more signal.
A short description of assay [16]: small-molecule microarray binders of probe aWnt5a, primary screen, biochemical, biotinylated probe, 635/667 nm fluorescence (AID 1113).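 Also: score merges 667 nm fluorescence intensity with signal-to-noise per printed feature.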 Particulars: higher = more signal.
Assay [17] is described as follows: small-molecule microarray binders of probe aShh, primary screen, biochemical, biotinylated probe, 635/667 nm fluorescence (AID 1114).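 Also: probe is biotin-labelled aShh protein from a stem cell growth factor screen; measures binding of labelled protein to compounds printed on the slide; score merges feature fluorescence at 667 nm with signal-to-noise.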 Particulars: higher = more signal.
Assay [18] can be described thus: small-molecule microarray binders of probe aNog, primary screen, biochemical, biotinylated probe, 635/667 nm fluorescence (AID 1115).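 Also: probe is biotinylated aNog protein used at 0.15 µg/mL for 1 h at 4 C; z-score combines 667 nm fluorescence of each spot with its signal to noise.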 To be noted: higher = more signal.
For assay [19], the target named is Torsin-1A-interacting protein 1 (Homo sapiens) (UniProt Q5JTV8). Nature of the assay: LAP1 binders from COS7 cell lysate, primary screen, small-molecule microarray, 635/667 nm fluorescence (AID 1116). Particulars: COS7-hLAP1 lysate binding, 635 nm fluorescence, higher = more signal.
Assay [20] has as its target Alpha-bungarotoxin (Bungarus multicinctus) (UniProt P60615). Nature of the assay: alpha-bungarotoxin binders on microarray, profiling panel, artefact control for SMM control protein annotation, biochemical, small-molecule microarray, Alexa647 label, 635/667 nm fluorescence (AID 1117). To be noted: alpha-BTX-A647 binding fluorescence, higher = more signal.

Activity calls are given as the source filed them.

Sequence of Dickkopf-related protein 1 (Homo sapiens) (O94907 whole entry, looked up): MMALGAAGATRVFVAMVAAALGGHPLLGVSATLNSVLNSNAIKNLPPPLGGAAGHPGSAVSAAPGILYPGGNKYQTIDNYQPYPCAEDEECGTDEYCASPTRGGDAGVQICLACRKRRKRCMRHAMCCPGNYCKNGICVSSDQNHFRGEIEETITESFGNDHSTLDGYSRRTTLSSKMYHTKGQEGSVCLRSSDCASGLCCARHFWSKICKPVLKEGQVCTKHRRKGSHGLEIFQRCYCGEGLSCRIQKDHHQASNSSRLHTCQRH
Sequence of Fibroblast growth factor 10 (Homo sapiens) (O15520 whole entry, looked up): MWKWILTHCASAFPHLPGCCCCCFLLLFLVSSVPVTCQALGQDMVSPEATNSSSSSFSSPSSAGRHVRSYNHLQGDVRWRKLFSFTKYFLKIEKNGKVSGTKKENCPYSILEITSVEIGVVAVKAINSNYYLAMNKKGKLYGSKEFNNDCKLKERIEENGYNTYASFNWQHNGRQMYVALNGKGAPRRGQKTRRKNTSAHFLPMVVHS
Sequence of Follistatin-related protein 3 (Homo sapiens) (O95633 whole entry, looked up): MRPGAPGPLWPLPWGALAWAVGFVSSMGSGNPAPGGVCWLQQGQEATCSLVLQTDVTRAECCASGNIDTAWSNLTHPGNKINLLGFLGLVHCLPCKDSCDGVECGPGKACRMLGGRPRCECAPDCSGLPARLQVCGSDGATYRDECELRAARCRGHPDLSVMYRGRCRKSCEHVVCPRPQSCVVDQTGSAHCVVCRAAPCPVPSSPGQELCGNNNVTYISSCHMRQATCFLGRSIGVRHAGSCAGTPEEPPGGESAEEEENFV
Sequence of Alpha-bungarotoxin (Bungarus multicinctus) (P60615 whole entry, looked up): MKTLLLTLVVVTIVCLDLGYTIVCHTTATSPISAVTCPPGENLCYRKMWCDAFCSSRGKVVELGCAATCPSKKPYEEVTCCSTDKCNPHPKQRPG
Sequence of Left-right determination factor 2 (Homo sapiens) (O00292 whole entry, looked up): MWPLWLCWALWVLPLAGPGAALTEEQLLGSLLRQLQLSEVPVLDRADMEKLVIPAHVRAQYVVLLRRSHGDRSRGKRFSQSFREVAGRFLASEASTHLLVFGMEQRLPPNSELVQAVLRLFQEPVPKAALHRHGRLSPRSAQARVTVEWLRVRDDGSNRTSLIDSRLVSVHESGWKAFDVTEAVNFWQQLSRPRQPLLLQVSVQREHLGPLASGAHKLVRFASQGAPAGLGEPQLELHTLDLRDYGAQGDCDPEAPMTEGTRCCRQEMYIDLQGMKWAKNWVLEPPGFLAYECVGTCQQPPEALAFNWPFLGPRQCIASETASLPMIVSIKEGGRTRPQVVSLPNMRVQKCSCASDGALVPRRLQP
Sequence of Epidermal growth factor receptor (Homo sapiens) (P00533 whole entry, looked up): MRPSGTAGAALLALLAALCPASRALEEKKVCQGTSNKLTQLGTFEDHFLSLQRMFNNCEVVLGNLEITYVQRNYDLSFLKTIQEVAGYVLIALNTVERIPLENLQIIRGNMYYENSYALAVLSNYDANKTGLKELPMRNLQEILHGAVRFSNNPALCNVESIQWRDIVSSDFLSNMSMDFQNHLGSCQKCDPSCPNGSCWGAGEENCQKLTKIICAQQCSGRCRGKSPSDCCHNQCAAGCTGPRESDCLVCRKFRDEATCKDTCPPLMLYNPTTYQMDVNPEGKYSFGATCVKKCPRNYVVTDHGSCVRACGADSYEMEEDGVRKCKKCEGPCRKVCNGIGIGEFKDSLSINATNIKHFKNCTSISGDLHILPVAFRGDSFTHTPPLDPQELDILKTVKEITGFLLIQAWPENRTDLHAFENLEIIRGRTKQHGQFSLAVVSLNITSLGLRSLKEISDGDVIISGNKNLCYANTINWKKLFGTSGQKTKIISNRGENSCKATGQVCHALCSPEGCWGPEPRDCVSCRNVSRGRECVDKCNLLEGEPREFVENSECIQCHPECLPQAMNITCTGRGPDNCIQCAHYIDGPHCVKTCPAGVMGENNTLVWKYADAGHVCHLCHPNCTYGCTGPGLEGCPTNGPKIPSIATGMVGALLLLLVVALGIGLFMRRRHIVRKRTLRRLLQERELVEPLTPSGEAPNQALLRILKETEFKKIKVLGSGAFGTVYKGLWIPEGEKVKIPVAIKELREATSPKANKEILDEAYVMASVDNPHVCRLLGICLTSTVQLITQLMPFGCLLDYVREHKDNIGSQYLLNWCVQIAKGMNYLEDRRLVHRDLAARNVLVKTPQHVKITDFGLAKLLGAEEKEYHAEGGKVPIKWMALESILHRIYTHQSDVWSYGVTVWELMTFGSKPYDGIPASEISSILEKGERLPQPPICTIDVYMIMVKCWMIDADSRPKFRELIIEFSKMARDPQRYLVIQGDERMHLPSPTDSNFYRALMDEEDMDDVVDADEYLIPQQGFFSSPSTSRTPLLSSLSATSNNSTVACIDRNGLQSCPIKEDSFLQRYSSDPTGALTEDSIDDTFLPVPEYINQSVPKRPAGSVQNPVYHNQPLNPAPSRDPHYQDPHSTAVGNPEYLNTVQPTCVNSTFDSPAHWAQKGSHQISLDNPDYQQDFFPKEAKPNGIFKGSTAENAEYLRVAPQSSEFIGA
Sequence of Torsin-1A-interacting protein 1 (Homo sapiens) (Q5JTV8 whole entry, looked up): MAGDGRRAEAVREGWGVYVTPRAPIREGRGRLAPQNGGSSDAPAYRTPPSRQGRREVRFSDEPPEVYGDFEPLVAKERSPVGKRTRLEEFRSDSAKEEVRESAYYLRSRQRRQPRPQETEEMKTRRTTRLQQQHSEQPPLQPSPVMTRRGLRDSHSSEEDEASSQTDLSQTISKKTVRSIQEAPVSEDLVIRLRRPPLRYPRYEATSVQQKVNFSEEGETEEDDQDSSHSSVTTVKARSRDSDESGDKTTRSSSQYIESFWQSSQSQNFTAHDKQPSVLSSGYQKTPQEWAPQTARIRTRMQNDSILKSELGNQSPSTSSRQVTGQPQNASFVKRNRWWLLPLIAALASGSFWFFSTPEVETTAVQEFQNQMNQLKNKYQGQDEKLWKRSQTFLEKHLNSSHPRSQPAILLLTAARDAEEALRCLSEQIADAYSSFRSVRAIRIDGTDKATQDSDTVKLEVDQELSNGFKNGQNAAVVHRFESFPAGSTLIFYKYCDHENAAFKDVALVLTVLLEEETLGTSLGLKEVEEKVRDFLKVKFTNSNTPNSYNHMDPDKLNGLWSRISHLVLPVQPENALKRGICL

Take `CCOC(=O)C1=CC[C@@H](c2ccc(OC)cc2)N(S(=O)(=O)c2ccc(C)cc2)[C@H]1c1ccc(C)cc1`: the composite z-score in assay [1] was 0.71; in assay [2], 0.528; in [3], 0.836; in assay [5] it was 0.642; in [6], 1.07; in assay [7], -0.0102. For the same compound, the composite z-score in assay [8] was 0.887; in [9], -0.346; in assay [10], 0.588; in [11], 1.33; in [13], -0.0746; in assay [14], 0.783. Besides, the composite z-score in assay [15] is 0.894; in assay [16], 0.0509; in assay [17], 0.216; in [18], -0.201; in assay [19], 0.467; in assay [20], 0.611. The z-score in assay [4] was -0.0291 (inactive); in assay [12], -0.12.
Turning to `O=C1C[C@@](C(=O)O)(c2ccc([N+](=O)[O-])cc2)[C@@H](c2ccc(CO)cc2)N1C1CCCCC1`, the composite z-score in [1] was found to be 0.869; in [2], 0.366; in assay [3], 0.495; in assay [5], 0.869; in [6] it was 0.582; in assay [7], 0.369. Further, the composite z-score in [8] was 1.1; in assay [9], 0.649; in [10], 0.633; in [11], 1.45; in assay [13] it was 0.245; in assay [14] it was 1.2. Besides, the composite z-score in assay [15] was 0.161; in assay [16] it was 0.0037; in [17] it was 0.116; in assay [18], -0.485; in assay [19] it was 0.493; in assay [20] it was 1.07. Besides, the z-score in assay [4] is 0.185 (inactive); in [12] it was -1.67.
Turning to `CCOC(=O)C1=CC[C@@H](c2ccccc2)N(S(=O)(=O)c2ccc(C)cc2)[C@H]1c1ccccc1I`, the composite z-score is 0.88 in assay [1]; 0.655 in [2]; 1.13 in assay [3]; 0.619 in assay [5]; 0.698 in assay [6]; 0.467 in [7]. Also, the composite z-score in assay [8] came to 0.806; in assay [9], 0.254; in assay [10] it was 0.471; in [11], 0.77; in [13] it was 0.316; in assay [14], 1.82. For the same compound, the composite z-score in assay [15] is 0.944; in assay [16], -0.0195; in assay [17], -0.0769; in assay [18] it was -0.327; in [19] it was 0.911; in [20], 1.19. The z-score is -0.0553 (inactive) in assay [4] and -0.839 in assay [12].
As to `CC(C)N1C(=O)C[C@@](C(=O)NCCN2CCOCC2)(c2ccc([N+](=O)[O-])cc2)[C@H]1c1ccc(CO)cc1`, the composite z-score was 1.88 in [1]; -0.477 in [2]; 0.447 in [3]; -0.945 in [5]; -0.175 in assay [6]; -1.12 in assay [7]. The composite z-score was -0.854 in assay [8]; -1.03 in assay [9]; 0.16 in assay [10]; -0.0369 in assay [11]; -1.07 in [13]; -0.701 in [14]. Further, the composite z-score was -0.272 in assay [15]; -0.298 in assay [16]; -0.221 in assay [17]; -0.478 in assay [18]; 2.15 in assay [19]; -0.418 in assay [20]. Besides, the z-score in assay [4] was -0.286 (inactive); in assay [12] it was 0.323.
For `[N-]=[N+]=Nc1ccccc1C[C@@]1(C(=O)NCc2ccccc2)N=C(c2ccc(OCCCO)cc2)O[C@@H]1c1ccccc1N=[N+]=[N-]`, the composite z-score in [1] was 1.07; in assay [2] it was 0.61; in [3] it was 1.01; in assay [5], 1.1; in assay [6] it was 0.913; in assay [7] it was 0.0359. Also, the composite z-score in assay [8] is 0.309; in assay [9], -0.0102; in assay [10] it was 1.04; in [11] it was -0.334; in [13] it was -0.0656; in [14] it was 1.69. In addition, the composite z-score in assay [15] was 0.683; in assay [16], 0.33; in assay [17] it was 0.171; in [18], 1.18; in [19], 1.19; in [20] it was 1.97. For the same compound, the z-score in assay [4] is -0.457 (inactive); in [12], -3.01.
On to `CC(C)=CCCC=C(C)C(O)C1C=CC2C(=O)N(c3ccccc3)C(=O)C2N1Nc1ccc(C#N)cc1` (stereo not given), for which the composite z-score in assay [1] is 0.669; in assay [2], 0.473; in assay [3], 0.722; in assay [5] it was 0.569; in assay [6], 1.3; in assay [7], 0.411. The composite z-score in assay [8] is 1.29; in assay [9], 0.0902; in assay [10], 1.16; in assay [11], 1.4; in assay [13], -0.111; in assay [14] it was 1.46. The composite z-score is -0.175 in assay [15]; -0.0459 in assay [16]; -0.0769 in assay [17]; -0.468 in assay [18]; 0.217 in [19]; 0.82 in assay [20]. Besides, the figures for the z-score in assay [4] and in assay [12] were -0.403 (inactive) and -1.96, respectively.
